In PubChem BioAssay (NCATS):
Inconclusive results are not listed. The source made the active and inactive calls. The call rests on the fitted dose curve; in most records, active means well fitted inhibition curve with a large enough effect; inconclusive means small, poorly fitted or top-dose-only effect; inactive means flat fitted curve, though single readings scatter. Where a SMILES comes first, the peptide text is derived from it. [ ]: non-standard residue; d: D form. ξ: configuration not given here. ξPhe(βξ-Me) = CC(c1ccccc1)C(N)C(=O)O; GABA = NCCCC(=O)O

These molecules were tested on CRL-7250 (assay: Cytotoxic Profiling of Annotated Libraries Using Quantitative High-Throughput Screening (AID 1296008; further: nearly all actives have a fitted effect of over 60% in size)). Details: Five cell lines viability, CellTiter-Glo ATP luminescence, 48-72 h; max response: active compounds read low.
Summary of the method: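 Cells exposed to compounds for 48 or 72 hr at 37 degrees Celsius. Viability read as ATP-coupled luminescence with CellTiter-Glo after 10 min at room temperature.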
On the % scale 0 is the no-effect control and ±100 the full control effect; potency means the concentration at half of the fitted maximal effect.

Row | Compound | max response | outcome | Potency
1 | Cc1cc(C(N)=O)ccc1-n1c(CCC(=O)O)ccc1-c1ccc(-n2ccnc2)cc1 | 1.88% (inactive) | – | –
2 | CCC(Nc1ncnc2nc[nH]c12)c1nc2cccc(F)c2c(=O)n1-c1ccccc1 (centres undefined) | -7.4% (inactive) | – | –
3 | O=C(Nc1ccn[nH]1)c1c(F)cccc1F | – | inactive | –
4 | CC1C(=O)CC2C3CCC(C(=O)O)C12CC3(C)CO (centres undefined) | -22.2% (inactive) | – | –
5 | CC(C)c1c2cc(-c3ccnc(NC4CCC(NC5CCOCC5)CC4)n3)ccc2nn1C (centres undefined) | – | – | 580 nM (active)
6 | C[C@H]1CC(=O)Nc2cccc(-c3cnn(C(C)(C)C)c3)c2N1 | -2.99% (inactive) | – | –
7 | C=C1C(O)C[C@@H]2C(C(=O)O)=CO[C@@H](O[C@@H]3O[C@H](CO)[C@@H](O)[C@H](O)[C@H]3OC(=O)c3ccc(O)cc3)[C@H]12 (some centres undefined) | -1.69% (inactive) | – | –
8 | O=C(O)[C@@H]1C[C@H]2C[C@@H](CCc3nn[nH]n3)CC[C@H]2CN1 | 0.564% (inactive) | – | –
9 | CC(=O)O[C@H]1[C@@H](O)[C@H](O[C@H]2[C@@H]3C=CO[C@@H](O[C@H]4O[C@@H](CO)[C@H](O)[C@@H](O)[C@@H]4O)[C@@H]3[C@@]3(CO)O[C@@H]23)O[C@@H](C)[C@@H]1OC(=O)/C=C/c1ccccc1 | -1.67% (inactive) | – | –
10 | Nc1nc2c(c(=O)[nH]1)C[C@@H](CCc1ccc(C(=O)N[C@@H](CCC(=O)O)C(=O)O)cc1)CN2 | – | – | 116 nM (active)
11 | Nc1ccc(/C=C/C(=O)NCc2cc3cc(-c4ccc(C(=O)N5CCC(F)(F)CC5)cc4)cc(-c4ccc(F)cc4)c3o2)cn1 | – | – | 3660 nM (active)
12 | C=CC(C)(O)C(O)CC1C(C)(O)C(O)C(O)C2C(C)(C)CCCC21C (centres undefined) | 1.81% (inactive) | – | –
13 | CC(CO)C1CCC2(C)CC3C(CO)CC(O)C3C(C)(O)C/C=C/12 (centres undefined) | -6.97% (inactive) | – | –
14 | C[C@@H]1C(=O)O[C@H]2[C@@H](O)C34[C@H]5C[C@@H](C(C)(C)C)C36[C@@H](OC(=O)[C@@H]6O)O[C@@]4(C(=O)O5)[C@@]12O (some centres undefined) | -0.587% (inactive) | – | –
15 | COc1ccc(N(C)c2nc(C)nc3ccccc23)cc1 | – | – | 10.3 nM (active)
16 | CC12CCC(=O)C=C1C(O)CC1C2C(O)CC2(C)C1CC[C@]2(O)C(=O)CO (some centres undefined) | – | inactive | –
17 | CC12CCC(OC3OC(CO)C(O)C(OC4OC(CO)C(O)C(O)C4O)C3O)CC1CCC1C2CCC2(C)/C(=C3/COC(=O)C3)CCC12O (centres undefined) | -8.75% (inactive) | – | –
18 | CC1CC[C@]2(C(=O)O)CC[C@]3(C(=O)O)C(=CCC4[C@@]5(C)CC[C@H](OC6OC(C)C(O)C(OC7OC(CO)C(O)C(O)C7O)C6O)C(C)(C)C5CC[C@]43C)C2C1C (some centres undefined) | -0.92% (inactive) | – | –
19 | Cc1cc(C(=O)Nc2cccc(C(=O)Nc3cccc(C(F)(F)F)c3)c2)on1 | 4.99% (inactive) | – | –
20 | CC1OC2OC(=O)C3(C)CC4=C(CO)C5=C(CC(=O)C4(C)C(C1=O)C23)C(C)(C)OC(=O)C5 (centres undefined) | -28.4% (inactive) | – | –
21 | CC1NC(=O)CCCNC(=O)C(Cc2c[nH]c3ccccc23)NC(=O)C(C)NC(=O)C(C(C)C)NC(=O)C(C(C)c2ccccc2)NC(=O)C(C(C)C)NC1=O (stereo not drawn) (cyclo([GABA]AV[ξPhe(βξ-Me)]VAW); configuration not given here) | -8.98% (inactive) | – | –
22 | CO[C@H]1O[C@@H]2O[C@]3(C)CC[C@H]4[C@H](C)CC[C@@H]([C@H]1C)[C@@]24OO3 | -2.96% (inactive) | – | –
23 | C[C@H](Oc1ccc(S(C)(=O)=O)cc1C(=O)N1CCN(c2ncc(C(F)(F)F)cc2F)CC1)C(F)(F)F | – | inactive | –
24 | O=C(Nc1nc2ccccc2n1CCc1ccccc1)c1ccccc1 | 1.35% (inactive) | – | –
25 | C[C@@H]1O[C@@H](O[C@H]2[C@H](O[C@H]3[C@H](O[C@H]4CC[C@@]5(C)C(CC[C@]6(C)C5CC=C5[C@@H]7CC(C)(C)C[C@@H](O)[C@]7(C)CC[C@]56C)[C@@]4(C)CO)O[C@H](C(=O)O)[C@@H](O)[C@@H]3O)OC[C@H](O)[C@@H]2O)[C@H](O)[C@H](O)[C@H]1O (some centres undefined) | -3.42% (inactive) | – | –
26 | CC(C)(C)NS(=O)(=O)c1cncc(-c2cc(F)c3nc(N)nn3c2)c1 | – | inactive | –
27 | Cc1[nH]c2ccccc2c1CCNC(=O)c1ccccc1F | -5.45% (inactive) | – | –
28 | CC(C)c1cccc2c(-c3ccccc3)cc(-c3ccc(-c4ccc(C(=O)O)cc4)[nH]3)nc12 | -17.4% (inactive) | – | –
29 | CC1(C)CC[C@]2(C(=O)O[C@@H]3O[C@H](CO)[C@@H](O)[C@H](O)[C@H]3O)CC[C@]3(C)C(=CCC4[C@@]5(C)CC[C@H](O[C@@H]6O[C@H](C(=O)O)[C@@H](O)[C@H](O)[C@H]6O)C(C)(C)C5CC[C@]43C)C2C1 (some centres undefined) | 0.241% (inactive) | – | –
